LANA-H2A inh = blocks KSHV LANA binding to histone H2A/H2B | cell-free LANA-H2A/H2B peptide, fluorescence polarization | Q9QR71 | inhibition, % (test concentration not listed) | hit rate 0.6% among 320,000; in the data active = inhibition mostly above about 10%, no sharp cut-off; inactive = mostly below about 6.7%
VLA-4 inh = inhibition in a human VLA-4 binding assay; P13612; VLA-4 expressing cells, ligand binding flow cytometry; inhibition, % (about 7 µM as worked out from the volumes in the protocol); hit rate 0.2% among 330,000; AID 2557
Pemphigus Ab inh = blocks pemphigus antibody binding to human desmoglein-3 | AID 588358 | binding (percent of control), % at 10 µM | P32926 | hit rate 0.48% among 310,000 | DSG3-coupled beads, scFv-anti-DSG3-GFP binding, flow cytometry; stronger effect = lower value;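 active = binding more than 3 SD below its plate's average and above zero; inconclusive = below that plate limit but binding exactly zero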
HDAC3 inh = inhibitors of human histone deacetylase 3. inhibition, % at 8.3 µM. hit rate 0.15% among 320,000. recombinant HDAC3, fluorogenic peptide/trypsin coupled, fluorescence; in the data active = inhibition above about 26%, passing the limit was not always enough; inconclusive = no clear call, values can overlap the other calls
PKD1 kinase inh = inhibitors of human PKD1 kinase | Q15139 | PKD1 kinase fluorescence polarization assay | inhibition, % (no concentration beside the values) | hit rate 0.056% among 200,000 | AID 797
Target sequence (Q15139 whole entry, looked up): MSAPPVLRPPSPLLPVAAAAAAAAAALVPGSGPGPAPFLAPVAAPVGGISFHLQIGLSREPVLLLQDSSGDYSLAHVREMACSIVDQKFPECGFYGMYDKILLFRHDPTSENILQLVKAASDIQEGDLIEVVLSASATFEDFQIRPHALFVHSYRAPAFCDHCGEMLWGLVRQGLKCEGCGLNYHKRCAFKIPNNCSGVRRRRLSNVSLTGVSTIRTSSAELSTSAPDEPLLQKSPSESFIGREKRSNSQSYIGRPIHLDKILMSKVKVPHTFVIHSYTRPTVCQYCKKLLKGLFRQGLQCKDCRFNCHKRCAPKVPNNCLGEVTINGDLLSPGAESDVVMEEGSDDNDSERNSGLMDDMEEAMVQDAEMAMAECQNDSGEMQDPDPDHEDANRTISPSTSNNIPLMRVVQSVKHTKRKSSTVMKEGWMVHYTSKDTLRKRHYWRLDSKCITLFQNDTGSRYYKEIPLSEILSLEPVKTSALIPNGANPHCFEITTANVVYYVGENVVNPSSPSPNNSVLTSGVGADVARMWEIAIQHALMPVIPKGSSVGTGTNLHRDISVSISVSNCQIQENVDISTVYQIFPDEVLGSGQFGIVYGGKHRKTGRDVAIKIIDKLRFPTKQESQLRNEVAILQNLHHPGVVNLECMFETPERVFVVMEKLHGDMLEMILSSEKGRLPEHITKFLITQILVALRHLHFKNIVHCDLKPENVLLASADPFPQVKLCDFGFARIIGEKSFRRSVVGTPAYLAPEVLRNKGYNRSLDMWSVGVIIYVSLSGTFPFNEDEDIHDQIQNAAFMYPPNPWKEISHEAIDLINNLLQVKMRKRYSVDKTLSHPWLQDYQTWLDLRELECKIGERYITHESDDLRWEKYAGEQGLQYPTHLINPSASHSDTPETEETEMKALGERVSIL
GRK2 inh = human GRK2 inhibition via aptamer displacement; P25098; bead flow cytometry, FAM-aptamer displacement from GRK2; inhibition of aptamer binding, % at 10 µM; hit rate 0.59% among 330,000;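 active = inhibition of aptamer binding above 40%, roughly 3 SD of noise, on plates passing a quality check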;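 note: median bead fluorescence of bound FAM aptamer so fluorescent compounds give negative values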
GRK2 inh confirm = confirmation of human GRK2 inhibitors displacing RNA aptamer | aptamer displacement, % at 10 µM | AID 504451 | shares compounds with GRK2 inh | bead-bound GRK2, FAM-aptamer displacement, flow cytometry | hit rate 4% among 2,000;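 active = aptamer displacement above 40%, near three times the noise of non-fluorescent compounds, on plates passing quality checks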;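 note: negative values mostly reflect intrinsic compound fluorescence rather than true enhancement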
Aptamer quench = counter-screen for GRK2 aptamer inhibitors: fluorescent aptamer quenchers. shares compounds with GRK2 inh. Fluorescent RNA aptamer beads, quenching, flow cytometry; stronger effect = higher value. fluorescence change (kMESF span), kMESF (test concentration not listed). 110 tested, under 10 active. AID 504521;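 active = compounds whose bead fluorescence drops by more than 37 kMESF across the dose range, marking them as dye quenchers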
FAM quench CP1 = quenches fluorescent RNA aptamer, GRK2 hit artifact; shares compounds with GRK2 inh; Carboxyfluorescein RNA aptamer on beads, flow cytometry quenching; stronger effect = lower value; fluorescence response (% of DMSO), % at 10 µM; 2,000 tested, under 10 active;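 active = compounds that quench the bead-bound fluorescent RNA probe, cutting fluorescence to under half of the solvent control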;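 note: counterscreen run without GRK2 so only probe quenching by compound is measured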
GRK2 CP2 = confirmation of human GRK2 inhibitors binding RNA aptamer site | shares compounds with GRK2 inh | inhibition of aptamer binding, % at 10 µM | bead-bound GRK2, FAM-aptamer displacement, flow cytometry | AID 504782 | 360 tested, under 10 active;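 active = inhibition of aptamer binding above 40%, about triple the noise seen with nonglowing compounds, on plates passing quality control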;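 note: negative values mostly come from compounds that fluoresce themselves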
Aptamer quench 2 = aptamer fluorescence quenching in GRK2 counter-screen dose response; shares compounds with GRK2 inh; Streptavidin beads, FAM-RNA aptamer fluorescence quenching, flow cytometry; change in fluorescence (kMESF span), kMESF (no concentration beside the values); 25 tested, under 10 active; AID 504819;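 active = compounds quenching the bead-bound labeled aptamer, with fluorescence dropping by more than 37 kMESF over the dose range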
FAM quench CP2 = counter-screen for GRK2 binding hits: quenchers of fluorescent RNA aptamer; shares compounds with GRK2 inh; AID 588494; carboxyfluorescein RNA aptamer beads, flow cytometry quenching; stronger effect = lower value; 360 tested, under 10 active; fluorescence response vs DMSO, % at 10 µM;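 active = response vs DMSO under 50%, meaning signal dropped by over half, treated as fluorescence quencher; inconclusive = no clear call, values can overlap the other calls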;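 note: labelled aptamer on streptavidin beads without GRK2 as a quench counter-screen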
FAM quench PS1 = quenches fluorescent RNA aptamer, GRK2 hit artifact | shares compounds with GRK2 inh | Bead-bound FAM RNA aptamer fluorescence quenching, flow cytometry; stronger effect = lower value | fluorescence ratio to DMSO, % at 11.1 µM | 35 tested, under 10 active;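 active = compounds that dim the fluorescent label, raw bead signal shifting by over 33 units between lowest and highest dose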
Numbers stand for hits; - = inactive; ? = inconclusive; . = no result shown. An excerpt weighted towards active compounds, which were near 1.8% of everything screened. Cut-off read from the data, not from the text of the source, unless noted: active = inhibition above about 50%; inactive = the rest.

SMILES	LANA-H2A inh	VLA-4 inh	Pemphigus Ab inh	HDAC3 inh	PKD1 kinase inh	GRK2 inh	GRK2 inh confirm	FAM quench CP1	others
O=C(C[n+]1cccc(CO)c1)Nc1nc2ccccc2s1	-	-	-	-	-	42.0	-	-
Cc1ccc2c(cnn2C(=O)CCCC(=O)NCc2ccc(F)cc2)c1	-	-	-	-	.	-	.	.
O=C(N/N=C/c1cc([N+](=O)[O-])ccc1N1CCCCCC1)c1ccccn1	-	-	-	-	-	84	-	-
CCCCCC(=O)N1CC2(CC(c3cccc(NC(=O)[C@@H]4CCC(=O)N4)c3)=NO2)C[C@@H]1C(N)=O (stereo partly specified)	-	-	-	-	.	-	.	.	GRK2 CP2=-;FAM quench CP2=-
Cn1c(=O)c2c(ncn2CC(=O)N2CCN(S(=O)(=O)c3ccccc3)CC2)n(C)c1=O	-	-	-	-	.	-	.	.
CCn1cc(Cl)c(C(=O)NNC(=O)CCn2cc([N+](=O)[O-])cn2)n1	-	-	-	-	-	63	.	.	GRK2 CP2=-;FAM quench CP2=-
COc1cccc(NC(=O)C(c2ccccc2)N2CCNC(=O)C2)c1 (stereo unspecified)	-	-	-	-	-	-	.	.
CCOC(=O)c1c(-c2ccccc2)cn2ccccc12	-	-	.	-	-	-	.	.
COC(=O)C1=C(C)N(CCCC(=O)O)C(=O)NC1c1cccc(Cl)c1Cl (stereo unspecified)	-	-	-	-	.	-	.	.
CC(=O)N1CCN(Cc2nc3cc(Cl)ccc3c(=O)[nH]2)CC1	-	-	-	-	-	87.0	42.1	-	Aptamer quench=-;GRK2 CP2=-;FAM quench CP2=-;FAM quench PS1=-
CCOc1ccccc1NC(=O)CCS(=O)(=O)c1ccc(Br)cc1	-	-	-	-	.	98.0	92.0	-	Aptamer quench=-;Aptamer quench 2=-;FAM quench PS1=-
CCCCN(C(=O)CSc1nnc(-c2ccc(OC)cc2)n1CC)c1c(N)n(Cc2ccccc2)c(=O)[nH]c1=O	-	-	-	-	-	88	-	-
CC1=NN(c2cccc(C(=O)O)c2)C(=O)/C1=C\C=C\c1ccco1	-	-	-	-	-	83	60	-	Aptamer quench=-
O=C(Nc1ccccc1Cc1ccccc1)c1oc2ccccc2c1COc1ccccc1	-	-	-	?	-	-	.	.
Cc1c(NC(=O)OC(C)C)sc(=S)n1C	-	-	-	-	-	-	-	-
COc1ccc(C(=O)Nc2c(O)ccc3ccccc23)cc1	-	-	-	-	.	98.0	-	-
CCc1ccc(OCC(=O)N/N=C/c2cc([N+](=O)[O-])ccc2N2CCCCCC2)cc1	-	-	-	-	-	-	.	.
CC(C)c1nnc(NC(=O)c2cccs2)s1	-	-	-	-	-	44.0	-	-
O=C(CCS(=O)(=O)c1ccc(Br)cc1)NCc1ccco1	-	-	-	-	.	63	-	-	Aptamer quench=-;Aptamer quench 2=-
COc1ccc(CC(=O)NCc2ccccc2F)cc1S(=O)(=O)N1CCOCC1	.	.	-	.	.	.	.	.
O=C(CCS(=O)(=O)c1ccc(Br)cc1)Nc1cc(F)ccc1F	-	-	-	-	-	82.0	.	.	GRK2 CP2=-;Aptamer quench 2=-;FAM quench CP2=-;FAM quench PS1=-
CC(=Nc1ccccc1)C1=C(O)CCCC1=O	-	-	-	-	-	-	-	-
COc1ccc(C2(O)C(=O)Nc3ccc(C)cc32)cc1 (stereo unspecified)	-	-	-	-	.	-	.	.
COc1ccc(NC(=O)CCNC(=O)C2CCN(S(=O)(=O)c3ccccc3)CC2)cc1OC	.	.	-	.	.	.	.	.
Cc1c(Cl)cccc1NC(=S)NCCc1ccc(C(F)(F)F)cc1	-	-	-	-	-	-	.	.
SMILES	LANA-H2A inh	VLA-4 inh	Pemphigus Ab inh	HDAC3 inh	PKD1 kinase inh	GRK2 inh	GRK2 inh confirm	FAM quench CP1	others
COc1ccc(Cl)cc1NC(=O)CN(C)C(=O)c1cn(-c2ccccc2)nc1-c1cccnc1	-	-	-	-	.	-	.	.
O=C(CSc1ccc2ccccc2n1)NCCCN1CCCC1=O	-	-	-	-	.	-	.	.
CCOc1ccc(NC(=O)CCS(=O)(=O)c2ccc(Br)cc2)cc1	-	-	-	-	.	83.0	.	.	GRK2 CP2=60.0;Aptamer quench 2=-;FAM quench CP2=-;FAM quench PS1=-
O=[N+]([O-])c1ccc(-c2cn3nc(-c4ccccc4)c(-c4ccccc4)nc3n2)cc1	-	-	-	-	.	42	-	-
COc1ccc(NC(=S)NNc2ccc(S(=O)(=O)Nc3ccccc3C(=O)O)cc2[N+](=O)[O-])cc1	-	-	-	-	.	48.0	-	-
O=C(c1cccc(S(=O)(=O)N2CCc3ccccc32)c1)N1CCN(c2ccccn2)CC1	-	-	-	-	-	-	-	-
CCCCCCCCNC(=O)c1cccnc1SCC(=O)Nc1ccccc1OC	-	-	-	-	-	-	.	.
CCOC(=O)c1c(NC(=O)Cc2ccccc2)sc2c1CCN(C)C2	-	-	-	-	.	-	.	.
O=c1c2cc([N+](=O)[O-])ccc2nc2n1CCCC2	-	-	-	-	.	64.0	-	-
Cc1cccc(NC(=O)CSCC(=O)Nc2ccc(S(=O)(=O)N3CCCCC3)cc2)c1	.	.	-	.	.	.	.	.
CC(C)C(c1nnnn1C(C)(C)C)N1CCOCC1 (stereo unspecified)	-	-	.	-	-	47	-	-
CC(=O)Nc1ccc(Nc2c3c4c(cccc4n(C)c2=O)C(=O)c2ccccc2-3)cc1	-	-	-	-	-	-	.	.
O=C(CCS(=O)(=O)c1ccc(Br)cc1)NCc1cccs1	-	-	-	-	-	94	58	-	Aptamer quench=-;Aptamer quench 2=-;FAM quench PS1=-
Cc1c(Cl)cccc1NS(=O)(=O)c1cn(C)c(=O)n(C)c1=O	-	-	-	-	.	59	-	-
CC1CCC(=NO)C(=NO)C1 (stereo unspecified)	.	.	-	.	.	.	.	.
Cc1ccc(NC(=O)CC(C)S(=O)(=O)c2ccc3c(c2)NC(=O)CO3)c(Cl)c1 (stereo unspecified)	-	-	.	-	.	-	.	.	GRK2 CP2=-;FAM quench CP2=-

Screening results deposited in PubChem by several laboratories.
